# Screens (PubChem BioAssay)
# Shown is part of a subset that was picked to be rich in hits.
# Giardia FBPA inh-1: qHTS Assay for Inhibitors of Fructose-1,6-bisphosphate Aldolase from Giardia Lamblia; A8B2U2; purified Giardia FBPA; Potency, µM (top dose mostly 59.6 µM), without a hit: at the highest dose activity, negative = inhibition, most hits filed as inhibitors; 290,000 compounds, 0.71% hits; further: potency means the concentration at half of the fitted maximal effect; on the % scale 0 is the no-effect control and ±100 the full control effect; nearly all actives have a fitted effect of over 55% in size
# Target sequence (A8B2U2 whole entry, looked up): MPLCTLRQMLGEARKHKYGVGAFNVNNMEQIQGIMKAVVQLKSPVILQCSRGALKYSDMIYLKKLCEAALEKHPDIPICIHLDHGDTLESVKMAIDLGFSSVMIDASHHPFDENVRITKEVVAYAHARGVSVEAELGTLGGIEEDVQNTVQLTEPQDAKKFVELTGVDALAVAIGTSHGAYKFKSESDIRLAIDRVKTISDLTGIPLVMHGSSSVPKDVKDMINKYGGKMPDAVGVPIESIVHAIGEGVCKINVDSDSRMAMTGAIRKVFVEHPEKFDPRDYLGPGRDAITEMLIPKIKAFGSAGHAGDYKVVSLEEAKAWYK
#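 Giardia FBPA (40 nM reagent) was preincubated 10 min at RT with compound (up to 57.5 uM final), then substrate plus GAPDH/TPI/NAD/arsenate coupling system with diaphorase/resazurin was added; resorufin fluorescence (525/598 nm) was read after 20 min.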
# CHX counter: Cycloheximide Counterscreen for Small Molecule Inhibitors of Shiga Toxin; cell reporter, cycloheximide protein synthesis inhibition counterscreen; max response, %; 300,000 compounds, 12% hits; in the data active means max response mostly above about 13%, no sharp cut-off; inactive means mostly below about 14%; further: read at 38.3 µM for the half of the compounds with a filed dose; 0% is about no effect
# RE007 growth inh: qHTS Assay for Inhibitors of the HIV-1 protein Vpr | AID 651644, 2012 | S. pombe RE007 Vpr strain, BacTiter-Glo ATP luminescence, 24 h | 360,000 compounds, 0.21% hits | Potency, µM (top dose mostly 92.2 µM), for the others: at the top dose activity change, negative = less growth, hits mostly inhibitors; active means well fitted falling curve with a large enough effect; inconclusive means small, poorly fitted or top-dose-only effect; inactive means no such curve, though single readings can be large or run the other way; further: potency means the concentration at half of the fitted maximal effect; on the % scale 0 is the no-effect control and ±100 the full control effect; nearly all actives have a fitted effect of over 50% in size
#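 Fission yeast RE007 carrying one integrated HIV-1 vpr copy, seeded at OD 0.01 in PMG+AL medium with 23 nL pinned compound. Grown 24 h at 30 degrees; viability read by BacTiter-Glo luminescence after 5 min.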
# LmPK inh: qHTS Assay for Inhibitors of Leishmania Mexicana Pyruvate Kinase (LmPK); Q27686; purified LmPK, Kinase-Glo ATP luminescence, 1 h; 290,000 compounds, 0.37% hits; Potency, µM (top dose mostly 57.5 µM), for inactives: at the highest dose activity change, negative = inhibition, hits mostly inhibitors; further: potency means the concentration at half of the fitted maximal effect; on the % scale 0 is the no-effect control and ±100 the full control effect
# Target sequence (Q27686 whole entry, looked up): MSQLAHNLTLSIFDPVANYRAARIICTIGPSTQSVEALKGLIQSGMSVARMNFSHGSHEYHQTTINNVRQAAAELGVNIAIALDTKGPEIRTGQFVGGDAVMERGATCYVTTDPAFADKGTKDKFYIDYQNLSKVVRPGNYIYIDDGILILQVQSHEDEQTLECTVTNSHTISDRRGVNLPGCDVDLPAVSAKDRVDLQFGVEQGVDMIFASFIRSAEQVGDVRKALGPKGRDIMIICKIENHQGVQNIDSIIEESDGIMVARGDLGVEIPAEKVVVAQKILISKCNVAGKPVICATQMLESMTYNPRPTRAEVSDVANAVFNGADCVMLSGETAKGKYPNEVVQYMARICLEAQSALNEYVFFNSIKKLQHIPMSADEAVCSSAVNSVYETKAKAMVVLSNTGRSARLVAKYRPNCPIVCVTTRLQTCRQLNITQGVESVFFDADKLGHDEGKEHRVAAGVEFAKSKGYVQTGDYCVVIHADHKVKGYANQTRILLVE
#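 ATP generated from ADP (0.1 mM) and PEP (0.5 mM) by 0.1 nM LmPK over 1 h at room temperature (pH 7.2 imidazole buffer) was detected by coupled luciferase luminescence. Values were normalized to uninhibited and no-enzyme wells.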
# Shiga inhibitor: A qHTS for Small Molecule Inhibitors of Shiga Toxin; Vero cells, Shiga toxin protein synthesis inhibition reporter; inhibition, % at 38.7 µM; AID 2315, 2010; 290,000 compounds, 9.2% hits; in the data active means inhibition mostly above about 28%, no sharp cut-off; inactive means mostly below about 43%; further: 0% is about no effect
# TbPYK inhibitor: qHTS of Trypanosoma Brucei Inhibitors | 410,000 compounds, 0.12% hits | TbPYK enzyme, Kinase-Glo Plus ATP luminescence, 45 min | Potency, µM (titrated, usually from 76.8 µM), without a hit: at the top dose activity, negative = inhibition, actives largely listed as inhibitors; further: potency means the concentration at half of the fitted maximal effect; on the % scale 0 is the no-effect control and ±100 the full control effect; nearly all actives have a fitted effect of over 50% in size
#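 T. brucei PYK with substrate was exposed to pin-transferred compounds across a concentration series, then started with 130 uM ADP (final). After 45 min at room temperature, Kinase-Glo Plus luminescence was read, normalized and curve-fitted.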
# Giardia growth: qHTS Assay for Inhibitors of Fructose-1,6-bisphosphate Aldolase from Giardia Lamblia: Giardia lamblia growth inhibition | shares compounds with Giardia FBPA inh-1 | Giardia lamblia trophozoite growth inhibition | Potency, µM (titrated, usually from 57.5 µM), for inactives: at the top dose activity change, negative = inhibition, most hits filed as inhibitors | 1,500 compounds, 5% hits | AID 2785, 2010;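 further: potency means the concentration at half of the fitted maximal effect; trophozoites exposed to compound for 48 h at 37 °C; on the % scale 0 is the no-effect control and ±100 the full control effect; nearly all actives have a fitted effect of over 70% in size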
# Mammal cell tox: qHTS Assay for Inhibitors of Fructose-1,6-bisphosphate Aldolase from Giardia Lamblia: Mammalian cellular toxicity; shares compounds with Giardia FBPA inh-1; 1,500 compounds, 4% hits; mammalian cell viability counter-screen, qHTS; Potency, µM (doses to about 57.5 µM), for inactives: top-dose viability change, negative = toxicity, usual class: inhibitors; AID 2786, 2010;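 further: Chinese hamster ovary cells used as mammalian cytotoxicity surrogate; viability measured as cellular ATP by luminescence; potency means the concentration at half of the fitted maximal effect; compound exposure lasted 48 h before reading; on the % scale 0 is the no-effect control and ±100 the full control effect; nearly all actives have a fitted effect of over 60% in size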
# Giardia FBPA inh-2: qHTS Assay for Inhibitors of Fructose-1,6-bisphosphate Aldolase from Giardia Lamblia: Primary screen confirmation; purified Giardia aldolase enzyme activity, qHTS; Potency, µM (titrated, usually from 57.5 µM), inactives show at the highest dose activity change, negative = inhibition, actives largely listed as inhibitors; 1,500 compounds, 5% hits; AID 2787, 2010; shares compounds with Giardia FBPA inh-1; further: potency means the concentration at half of the fitted maximal effect; on the % scale 0 is the no-effect control and ±100 the full control effect; nearly all actives have a fitted effect of over 45% in size
# Rabbit FBPA inh: qHTS Assay for Inhibitors of Fructose-1,6-bisphosphate Aldolase from Giardia Lamblia: Rabbit FBPA Selectivity | shares compounds with Giardia FBPA inh-1 | Rabbit muscle FBPA enzyme inhibition, selectivity counter-screen | Potency, µM (doses to about 57.5 µM), without a hit: top-dose activity, negative = inhibition, hits mostly inhibitors | 1,500 compounds, 4% hits; further: potency means the concentration at half of the fitted maximal effect; on the % scale 0 is the no-effect control and ±100 the full control effect; nearly all actives have a fitted effect of over 60% in size
# GAPDH coupling: qHTS Assay for Inhibitors of Fructose-1,6-bisphosphate Aldolase from Giardia Lamblia: Coupling assay counterscreen confirmation. shares compounds with Giardia FBPA inh-1. GAPDH coupling enzyme counterscreen, biochemical, qHTS. Potency, µM (series often up to 57.5 µM), without a hit: at the top dose activity change, negative = inhibition, actives largely listed as inhibitors. 1,500 compounds, 6% hits; further: potency means the concentration at half of the fitted maximal effect; on the % scale 0 is the no-effect control and ±100 the full control effect; nearly all actives have a fitted effect of over 55% in size
# An asterisk follows results filed as active; ? = inconclusive; . = not tested or not shown; [ ] = remark or other dose. Unless noted, the call rests on the fitted dose curve; in most records, active means well fitted curve in the direction sought with a large enough effect; inconclusive means small, poorly fitted or top-dose-only effect, or another doubt; inactive means no such curve, though single readings can be large; an effect the other way counts as inactive or inconclusive.
SMILES,Giardia FBPA inh-1,CHX counter,RE007 growth inh,LmPK inh,Shiga inhibitor,TbPYK inhibitor,Giardia growth,Mammal cell tox,Giardia FBPA inh-2,Rabbit FBPA inh,GAPDH coupling
CC1CCCN(S(=O)(=O)c2ccc(C(=O)Nc3nnc(C4=COCCO4)o3)cc2)C1 (configuration not stated),28µM*,1,.,5%,2,.,-3%,14%,11%,10%,15%
Cc1ccccc1Nc1nc(N)nc(COC(=O)c2ccco2)n1,.,.,-10%,.,.,-10%,.,.,.,.,.
O=C(CCCCCn1c(=O)c2sccc2n(CC(=O)Nc2cc(C(F)(F)F)ccc2Cl)c1=O)NCc1ccccc1Cl,.,.,.,.,.,-10%,.,.,.,.,.
Cc1cccc(NC(=O)CSc2n[nH]c(-c3ccncc3)n2)c1C,22µM*,-3,-1%,-6%,10,-10%,14%,-2%,6%,15%,17%
Cc1cnc(CNc2ncncc2-c2ccoc2)cn1,-22%,.,.,.,.,.,.,.,.,.,.
Cn1c2ccccc2c2cc(/C=N/NC(=O)c3cc(O)ccc3O)ccc21,25µM*,12*,-13%,0%,18,-13%,-10%,1%,?,-7%,-29%
CS(=O)(=O)c1ccc(Cl)c(NC(=O)c2ccc(-n3cncn3)c([N+](=O)[O-])c2)c1,.,.,15%,.,.,0%,.,.,.,.,.
c1ccc2nc(NN=C3CCCCC3)ccc2c1,.,.,-12%,.,.,-7%,.,.,.,.,.
Cc1csc2nc(COC(=O)c3ccccc3NC(=O)COc3ccccc3F)cc(=O)n12,.,.,.,.,.,5%,.,.,.,.,.
Cc1ccsc1C1C(C#N)=C(N)OC2=C1C(=O)CCC2 (configuration not stated),18µM*,2,-7%,-6%,12,-4%,37%,17%,-27%,-30%,?
COc1ccc(CN2CCN(Cc3ccco3)CC2)cc1OC,13µM*,0,-26%,-3%,.,0%,-6%[10.4 µM],-6%,0%,8%,8%
Cc1ccc(-c2nc3ccccc3o2)cc1NC(=O)Cc1cccs1,10%,14,-3%,2%,25,4%,.,.,.,.,.
Cc1ccccc1-n1c(-c2ccc(=O)[nH]n2)n[nH]c1=S,6.3µM*,1,-18%,?,16,?,16%,-2%,0%,11%,-4%
Cc1ccccc1N1CCN(CC(=O)Nc2nccs2)CC1,11µM*,-3,8%,0%,-13,1%,-15%,-4%,6%,6%,6%
Cc1ccccc1/C=N/Nc1nc2ccccc2c(=O)n1O,18µM*,20*,6%,2%,75*,-21%,?,-6%,-22%,-14%,-15%
Cc1nn(-c2ccccc2)c(C)c1/C=N/Nc1nc2ccccc2[nH]1,20µM*,82*,-18%,?,149*,-9%,14µM*,25µM*,8%,0%,-16%
CN(C)S(=O)(=O)c1ccc(C(=O)Nc2nnc(-c3ccco3)o2)cc1,6.3µM*,21,5%,0%,4,4%,8%[38.3 µM],-17%,2%,1%,-8%
CCc1nnc(N/N=C/c2ccc(N3CCC(C)CC3)c([N+](=O)[O-])c2)n1N,7.1µM*,-3,?,1%,-10,1%,?,-7%,?,-24%,-27%
COC(=O)c1c(NC(=O)Cc2coc3cc(C)ccc23)sc2c1CCCC2,.,.,.,.,.,2%,.,.,.,.,.
COc1ccc(C(=O)C[C@@H]2OC[C@H](C(C)C)N2S(=O)(=O)c2ccc(C)cc2)cc1OC,.,.,-7%,.,.,.,.,.,.,.,.
Cc1ccc(/C(=N/Nc2ncnc3ccccc23)C(=O)O)cc1,14µM*,80*,-7%,-5%,93*,-2%,16%,-1%,8%,-12%,-4%
COc1ccc(CCNC(=O)NC2CCCCC2)cc1OC,0%,2,14%,-2%,-8,5%,.,.,.,.,.
CCOc1cccc(C(=O)Nc2cccc(C(=O)NC(C)(C)C)c2)c1,6%,6,-18%,6%,-7,0%,.,.,.,.,.
COc1ccc(CC(=O)OCN2C(=O)c3ccccc3C2=O)cc1OC,.,2,-3%,3%,-6,-4%,.,.,.,.,.
O=C(Nc1nnc(C2=COCCO2)o1)c1ccc(F)cc1,32µM*,1,-19%,4%,26,-5%,?,5%,-7%,-12%,-10%
COc1ccc(N2CCN(CC(O)COC(c3ccc(F)cc3)c3ccc(F)cc3)CC2)cc1 (configuration not stated),16µM*,-3,-18%,-12%,-3,5%,4%[10.4 µM],13%,-7%,-8%,3%
COc1cccc(CN2CCN(Cc3cc(OC)c(OC)cc3OC)CC2)c1,14µM*,4,-5%,-8%,10,2%,-25%,4%,-5%,5%,5%
Cc1cccc(C(=O)NC(=S)NNC(=O)c2ccccc2Cl)c1,?,1,-46%,0%,-1,-29%,-16%[38.3 µM],-27%,6%,-20%,-19%
O=c1[nH][nH]c(=S)n1-c1ccccc1C(F)(F)F,18µM*,-1,.,-9%,10,.,?,12%,-8%,-3%,-5%
COc1ccc(CCN(Cc2ccccn2)C(=S)Nc2cccc(SC)c2)cc1OC,10µM*,5,-8%,1%,-3,2%,-6%[38.3 µM],-26%,-11%,-8%,-3%
